# Records with an inconclusive call do not appear. Entries that show only a call come without a potency. Active and inactive are the calls of the source. Calls come from the whole dose curve; as a rule, active = well fitted inhibition curve with a large enough effect; inconclusive = small, poorly fitted or top-dose-only effect; inactive = flat fitted curve, though single readings scatter.
# How the values were obtained:
# Assay in all cases: qHTS profiling for inhibitors of Plasmodium falciparum proliferation (AID 504749); note: nearly all actives have a fitted effect of over 60% in size
# Conditions in all cases: P. falciparum in erythrocytes, SYBR Green DNA, 72 h; series mostly up to 28.7 µM
# ATS95 = system: ATS95
# Summary of the method: (§1)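 Three-day growth assay of blood-stage parasites in erythrocytes (0.3% parasitemia, 2.5% hematocrit) at 37 C, 5% CO2, quantified by SYBR Green DNA staining after overnight detergent lysis.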
# C2A = system: C2A
# Summary of the method: as §1
# CP211 = system: CP211
# Summary of the method: as §1
# CP215 = system: CP215
# Summary of the method: as §1
# CP217 = system: CP217
# Summary of the method: as §1
# CP250 = system: CP250
# Summary of the method: as §1
# CP252 = system: CP252
# Summary of the method: as §1
# CP256 = system: CP256
# Summary of the method: as §1
# CP262 = system: CP262
# Summary of the method: as §1
# CP265 = system: CP265
# Summary of the method: as §1
# CP268 = system: CP268
# Summary of the method: as §1
# CP269 = system: CP269
# Summary of the method: as §1
# CP325 = system: CP325
# Summary of the method: as §1
# CP329 = system: CP329
# Summary of the method: as §1
# CP335 = system: CP335
# Summary of the method: as §1
# ECU = system: ECU
# Summary of the method: as §1
# P93_24 = system: P93_24
# Summary of the method: as §1
# PAD = system: PAD
# Summary of the method: as §1
# PC26 = system: PC26
# Summary of the method: as §1
# SC27B = system: SC27B
# Summary of the method: as §1
# Potency is the fitted concentration of half-maximal effect.
Compound,Potency (ATS95),Potency (C2A),Potency (CP211),Potency (CP215),Potency (CP217),Potency (CP250),Potency (CP252),Potency (CP256),Potency (CP262),Potency (CP265),Potency (CP268),Potency (CP269),Potency (CP325),Potency (CP329),Potency (CP335),Potency (ECU),Potency (P93_24),Potency (PAD),Potency (PC26),Potency (SC27B)
O=C(O)c1ccccc1-c1c2cc(Br)c(=O)cc-2oc2[c]([Hg])c(O)c(Br)cc12,inactive,inactive,inactive,inactive,inactive,inactive,inactive,inactive,inactive,inactive,inactive,inactive,inactive,inactive,inactive,inactive,inactive,inactive,inactive,inactive
CC(C)[C@@]1(NC(=O)[C@H]2CC3c4cccc5[nH]cc(c45)C[C@H]3N(C)C2)O[C@@]2(O)C3CCCN3C(=O)[C@@H](Cc3ccccc3)N2C1=O (stereo not given in full),3.16 µM (active),6.31 µM (active),6.01 µM (active),5.36 µM (active),3.98 µM (active),12.6 µM (active),3.98 µM (active),7.94 µM (active),12 µM (active),4.47 µM (active),10.7 µM (active),4.26 µM (active),9.53 µM (active),13.5 µM (active),3.79 µM (active),1.41 µM (active),0.891 µM (active),1.12 µM (active),1.51 µM (active),2 µM (active)
